Shown are actives, neighbours in structure and some others; about 1.3% of the full set was active somewhere.
SRC2 inh: human SRC2 (NCOA2) inhibition; 370,000 compounds, 0.17% hits; HEK293 GAL4-SRC2 luciferase reporter, luminescence; Q15596; inhibition, % at 9 µM;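 active means inhibition above the mean inhibition of all tested compounds plus 3 SD, set per campaign, cut at about 52% in these data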;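 further: 0% = DMSO treated cells and 100% = cells given Gossypol at 36 µM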
NCOA1 inh: human NCOA1 inhibition | Q15788 | inhibition, % at 3.6 µM | 360,000 compounds, 0.12% hits | AID 588354 | HEK293 GAL4-SRC1 luciferase reporter, luminescence;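 active means inhibition above the campaign mean plus 3 SD, with each screening campaign given its own cutoff, cut at about 60% in these data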;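 further: 0% = DMSO treated cells and 100% = gossypol at 36 µM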
NCOA3 inh: inhibits human SRC3 coactivator. Q9Y6Q9. HEK293 GAL4-SRC3 luciferase reporter, luminescence. inhibition, % at 3.6 µM. 360,000 compounds, 0.17% hits. AID 588352;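 active means inhibition above a per-campaign cutoff, the mean of all compounds plus 3 SD, cut at about 60% in these data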;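 further: 0% = DMSO-treated cells and 100% = gossypol-treated cells at 36 µM; higher means less SRC3-driven luciferase light from the GAL4 reporter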
Gli-Sufu antag: blocks Gli-Sufu signaling in a luciferase reporter. Sufu-KO-LIGHT fibroblasts, Gli luciferase reporter luminescence. inhibition, % at 5 µM. 340,000 compounds, 0.74% hits;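 active means inhibition above about 55%, limit read from the data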;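 further: 0% = DMSO-treated cells and 100% = wells with medium but no cells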
NR2F2 inh: inhibitors of human COUP-TFII (NR2F2); HEK293T NGFI-A luciferase reporter, luminescence; inhibition, % at 8.6 µM; AID 686940; 370,000 compounds, 0.7% hits; P24468;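 active means inhibition above a per-plate cutoff, mean inhibition of test wells between control levels plus 3 SD, cut at about 38% in these data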;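 further: cells cotransfected with COUP-TFII expression vector driving the NGFI-A reporter; 0% = median of COUP-TF2 test wells and 100% = reporter-only cells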
LRH-1 inv ag: inverse agonists of human LRH-1 (NR5A2); 360,000 compounds, 0.13% hits; inhibition, % at 3.6 µM; HEK293T StAR-luciferase reporter, LRH-1 transfected, 24 h; O00482;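 active means inhibition above the mean inhibition of all tested compounds plus 3 SD, cut at about 73% in these data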;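 further: 0% = DMSO wells and 100% = reporter-only cells lacking LRH-1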
Gli-Sufu confirm: confirmation of Gli-SUFU pathway antagonists. shares compounds with Gli-Sufu antag. Sufu-KO-LIGHT cells, Gli luciferase reporter, luminescence. inhibition, % at 5 µM. 2,500 compounds, 40% hits. AID 602428;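 active means mean inhibition at 5 µM reaching about 45%, limit read from the data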;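 further: plate controls were DMSO-treated cells for no effect and wells lacking cells for full effect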
Gli cytotox: cytotoxic in Gli-SUFU antagonist counter-screen. 2,500 compounds, 32% hits. shares compounds with Gli-Sufu antag. cytotoxicity, % at 5 µM. AID 651994. Sufu-KO-LIGHT cells cytotoxicity, ATP luminescence;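 active means mean cytotoxicity at 5 µM above about 25%, limit read from the data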;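 further: cells exposed to compound overnight for roughly 16 to 18 hours; plate controls were DMSO wells with cells for no effect and medium without cells for full effect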
Wnt3a counter: inhibits Wnt3a reporter, counter-screen for Gli-SUFU antagonists; inhibition, % at 6.25 µM; Wnt-LIGHT cells, Wnt3a-driven luciferase reporter, luminescence; 2,500 compounds, 20% hits; AID 651995; shares compounds with Gli-Sufu antag;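 active means mean inhibition above about 25%, limit read from the data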
VP16 Luc counter: VP16 inhibition counter-screen for COUP-TFII; shares compounds with NR2F2 inh; HEK293 Gal4-VP16 luciferase reporter, luminescence; inhibition, % at 8.5 µM; 2,500 compounds, 25% hits; AID 687007; in the data active means inhibition above about 13%
NR2F2 inh conf: COUP-TFII (NR2F2) inhibition, confirmation assay. inhibition, % at 8.5 µM. AID 687008. 2,500 compounds, 45% hits. shares compounds with NR2F2 inh. HEK293 NGFI-A luciferase reporter, luminescence;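 active means mean inhibition over three repeats above a set limit taken from the earlier primary screen, cut at about 38% in these data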;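 further: 100% = cells given the luciferase reporter alone without the COUP-TF2 vector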
The depositor's hits bear a star; / = no result shown.

SMILES	SRC2 inh	NCOA1 inh	NCOA3 inh	Gli-Sufu antag	NR2F2 inh	LRH-1 inv ag	Gli-Sufu confirm	Gli cytotox	Wnt3a counter	VP16 Luc counter	NR2F2 inh conf
CN(CCOc1ccc(Cl)cc1)C(=O)c1cccc(S(=O)(=O)N2CCN(c3ccccc3)CC2)c1	29.6	15.3	3.5	50.9	58.8*	30.9	57.5*	34.1*	-5.9	5.9	44.3*
COc1ccc(N(CC(=O)NCCC2=CCCCC2)S(=O)(=O)c2ccccc2)cc1OC	3.6	6.0	2.3	4.4	13.0	-3.6	/	/	/	/	/
CC(C)(C)c1ccc(C(=O)O/N=C(\N)c2ccccn2)cc1	86.3*	89.7*	88.4*	86.5*	95.5*	88.3*	91.2*	19.4	101.7*	73.5*	101.5*
O=C(Nc1nc(-c2ccc3c(c2)OCCO3)cs1)c1ccc(S(=O)(=O)N2CCCCC2)cc1	17.7	22.0	36.2	-2.6	-3.8	5.5	/	/	/	/	/
Cc1ccccc1NC(=O)NCCc1ccc(Cl)cc1	-30.9	-8.7	-6.8	-8.0	18.8	-5.0	/	/	/	/	/
CC(C)C[C@H]1COc2cccc(N3CCSCC3)c2S(=O)(=O)N1C	-4.0	/	/	/	10.4	/	/	/	/	/	/
CCOc1ccc(OCc2ccc(C(=O)NN=Cc3ccc[nH]3)cc2)cc1	-27.9	-4.8	53.2	79.5*	73.0*	85.9*	79.8*	17.7	-20.5	-4.5	70.5*
O=C(CSc1nc2ccccc2c(=O)n1-c1ccc(Cl)cc1)NNC(=S)Nc1ccccc1	-24.6	/	/	/	-0.4	/	/	/	/	/	/
CCn1nc(C)c(CNC(=O)c2ccc(OC3CCN(Cc4ccccn4)CC3)cc2)c1C	8.0	-1.1	25.5	64.5*	58.1*	26.8	65.7*	33.2*	37.9*	16.4*	65.6*
CC(C)(C)C(=O)Nc1cc2nn(-c3ccccc3)nc2cc1Cl	72.7*	81.5*	81.5*	80.5*	87.4*	82.9*	86.8*	83.0*	104.5*	71.6*	101.3*
Cc1cccc(OCCC(=O)Nc2ccc(C)c(S(=O)(=O)N3CCCCC3)c2)c1	-33.8	9.7	23.6	62.0*	37.8*	1.4	21.8	21.6	-31.5	-7.1	8.3
Cc1sc2ncnc(NCC(C)(C)N3CCOCC3)c2c1C	18.4	3.2	9.8	64.4*	42.6*	29.3	58.5*	26.6*	20.9	4.1	44.1*
CN(Cc1ccc(OC(F)F)cc1)C(=O)c1cccc(S(=O)(=O)N2CCN(Cc3ccccc3)CC2)c1	20.1	25.0	31.2	58.2*	55.3*	35.9	58.3*	21.9	2.8	-2.9	42.5*
N=c1c2c(n(Cc3cccc(Cl)c3)c3c1CCC3)CCCC2	-0.3	48.0	52.2	81.2*	64.7*	75.3*	83.5*	35.0*	35.9*	13.4*	47.4*
COc1ccc(-n2ncc3c(N(C)C4CCCCC4)ncnc32)cc1	63.2*	79.5*	78.5*	60.3*	88.5*	78.9*	79.6*	77.5*	99.0*	74.5*	94.2*
COc1ccc(CCNC(=O)C2CCCN(S(=O)(=O)N3CCCCCC3)C2)cc1OC (centres undefined)	-16.6	9.0	7.3	53.6	-0.4	6.8	13.8	6.4	5.3	/	/
COc1cc(C(=O)N/N=C(\C)c2ccccn2)cc(OC)c1OC	13.2	-16.4	11.9	49.9	-66.4	32.4	/	/	/	/	/
Cc1oc(C(C)(C)C)cc1C(=O)NCc1ccc2c(c1)OCO2	-3.9	-2.8	11.5	-3.8	9.3	-7.8	/	/	/	/	/
CCN(CC)S(=O)(=O)c1ccc(Cl)c(NC(=O)COC(=O)c2ccc(O)cc2)c1	7.0	-17.0	14.4	-9.0	17.8	-26.5	/	/	/	/	/
Cc1ccc(/C=C2\SC(=S)N(CCCC(=O)NNC(=O)c3ccccc3O)C2=O)cc1	87.5*	52.9	58.0	60.4*	70.0*	24.0	58.9*	13.9	100.4*	23.1*	38.5*
CCC(Sc1nc(-c2ccccc2)cc(=O)[nH]1)C(=O)O (centres undefined)	-15.1	-6.0	17.6	5.2	-2.4	19.7	/	/	/	/	/
COC(=O)[C@]12C[C@H](CC(=O)NCc3ccc(C)o3)C(=O)N(Cc3ccco3)C1=C[C@H](C(C)C)O[C@@H]2C1CC1	11.9	/	/	/	8.3	/	/	/	/	/	/
O=C(O)c1ccc(N/N=C/c2ccc3nccnc3c2)cc1	67.6*	37.2	62.4*	55.5*	66.8*	41.0	59.4*	35.1*	101.3*	17.4*	59.4*
Cc1ccc(S(=O)(=O)CC2CSc3nc4ccccc4n32)cc1 (centres undefined)	16.5	26.5	24.8	71.8*	67.5*	48.0	70.4*	18.5	47.2*	9.4	63.9*
O[C@@H]1CN(Cc2ccc(-n3cccn3)cc2)CC[C@H]1N1CCN(c2ccccc2F)CC1	9.6	6.6	-9.1	58.9*	48.9*	26.7	46.1*	27.4*	-15.0	9.2	35.9
SMILES	SRC2 inh	NCOA1 inh	NCOA3 inh	Gli-Sufu antag	NR2F2 inh	LRH-1 inv ag	Gli-Sufu confirm	Gli cytotox	Wnt3a counter	VP16 Luc counter	NR2F2 inh conf
CCCCCN1CCCCC(NC(=O)c2cc(OC)c(OC)c(OC)c2)C1=O (centres undefined)	-22.6	/	/	/	15.3	/	/	/	/	/	/
Cc1ccccc1CN1CCc2c(OCC(=O)N3CCCc4ccccc43)cccc2C1=O	9.1	7.4	2.3	8.4	7.1	21.0	/	/	/	/	/
CCOC(=O)C(NCc1ccco1)(NC(=O)c1ccccc1)C(F)(F)F (centres undefined)	17.4	3.7	2.6	4.6	13.9	0.7	/	/	/	/	/
COC(=O)C12OCC34C(CC5C(C)=C(O)C(=O)CC5(C)C3C(O)C1O)OC(=O)C(OC(=O)C=C(C)C)C24 (centres undefined)	82.6*	95.7*	93.9*	91.1*	92.5*	96.8*	95.0*	76.3*	104.6*	12.3	85.9*
CCOC(=O)Cc1ccc(NC(=O)c2ccccc2Br)cc1	-10.9	-5.4	-3.4	-10.2	2.0	10.4	/	/	/	/	/
Cc1sc2ncnc(N[C@@H](Cc3ccccc3)C(=O)O)c2c1C	2.4	7.7	4.1	-0.6	6.8	-17.1	/	/	/	/	/
C/C(=N\NC(=O)C1COc2ccccc2O1)c1ccc(C)o1 (centres undefined)	5.6	-8.8	1.7	5.2	14.9	-13.4	/	/	/	/	/
COc1ccc(CNc2cc(C)nc3ncnn23)c(OC)c1	15.8	22.0	3.8	52.1	64.9*	32.2	46.0*	13.6	24.6	-5.1	35.0
FC(F)(F)c1nc(N2CCCC2)ncc1-c1nnnn1-c1ccc(Cl)cc1	20.6	5.0	17.6	53.8	38.3*	11.9	53.9*	45.1*	20.4	4.1	33.0

From PubChem
